Jurkat NFkB inh – inhibitors of induced NF-kB luciferase reporter, primary screen, TCR NF-kB activation inhibitor project, cell-based, luminescence, uHTS | Jurkat, PMA/ionomycin-induced NF-kB luciferase reporter | inhibition, % at 4 µM | 330,000 tested, 0.53% active | AID 435003, 2010; in the data active = inhibition above about 50%
697 NFkB inh – inhibitors of PMA/ionomycin-induced NF-kB reporter, 697 cells, primary screen, B-cell NF-kB inhibitor project, cell-based, luminescence, uHTS; 697 B-cell NF-kB luciferase reporter, 16 h; inhibition, % at 4 µM; 330,000 tested, 0.33% active; AID 435022, 2010; in the data active = inhibition above about 35%
Beta cell apopt – inhibitors of cytokine-induced beta cell apoptosis, primary screen, luminescence. INS-1E cytokine-induced death, ATP luminescence, 48 h; percent of positive-control rescue, neutral wells zero. protection from apoptosis, % (test concentration not listed). 300,000 tested, 0.8% active. AID 435005, 2010;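 active = Every replicate reaches about 75%, or at least half do and their mean reaches it too, limit read from the data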;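 also: 0% = cytokine-treated negative control wells and 100% = positive control rescue; higher means more ATP so stronger rescue from cytokine killing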
Calb FLC – C. albicans growth inhibition with fluconazole, primary screen, CaCi-2 strain, Alamar Blue fluorescence; C. albicans CaCi-2 (fluconazole-resistant clinical isolate) + fluconazole, 48 h; growth inhibition, % (no concentration beside the values); 300,000 tested, 0.57% active; AID 1979, 2009;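 active = growth inhibition above about 58% in most replicates, limit read from the data, passing the limit was not always enough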;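 also: all wells also contain fluconazole at 8 µg/ml as a sub-toxic cotreatment; 0% = median of DMSO wells and 100% = median of geldanamycin control wells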
Shn3 3UTR inh – reduction of Shn3 3'UTR firefly luciferase signal, primary screen, Schnurri-3 inhibitor project, cell-based, Clone20 osteoblasts, set 2. Clone20 osteoblast Shn3 3'UTR firefly luciferase, 24 h. inhibition, % at 12.5 µM. 360,000 tested, 0.52% active;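 active = mean inhibition of at least 75% with every replicate also reaching 75%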;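 also: 0% = median of neutral control wells and 100% = pilot-screen positive control compound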
697 NFkB conf – PMA/ionomycin-induced NF-kB reporter inhibitors, 697 retest, confirmation, B-cell NF-kB inhibitor project, cell-based, luminescence, single concentration. shares compounds with 697 NFkB inh. 697 B-cell NF-kB luciferase, 16 h. inhibition, % at 4 µM. 2,000 tested, 35% active. AID 449746, 2010; in the data active = inhibition mostly above about 28%, no sharp cut-off; inactive = mostly below about 22%
Active calls of the source: *; i = inactive; · = no result given. In the library only some 2% were active in any assay of this set; here they are far more common.

SMILES	Jurkat NFkB inh	697 NFkB inh	Beta cell apopt	Calb FLC	Shn3 3UTR inh	697 NFkB conf
COc1ccc(NC(=O)c2c3c(nc4ccccc24)CCC3)cc1	11.7	6.2	-2.8	-32.3	-0.4	·
COc1cccc(N2CCN(c3ncnc4c3[nH]c3ccc(F)cc34)CC2C)c1 (stereo unspecified)	10.4	71.2*	109.7*	-5.1	96.5*	91.4*
O=C(Nc1ccc(F)cc1F)N1CCCN(c2ccc(C(F)(F)F)cn2)CC1	-3.5	-31.9	3.7	12.4	21.0	·
Cc1cc(C)c(C(=O)COC(=O)c2cc([N+](=O)[O-])ccc2N2CCOCC2)cc1C	11.0	-19.6	1.2	9.8	-37.5	·
Cc1cc(C)cc(NC(=O)Nc2ccc(NC(=O)c3ccccc3O)cc2)c1	14.1	36.0*	-6.8	2.4	13.3	36.8*
CC1CCN(c2cc(N3CCN(C(=O)c4ccc(F)c(F)c4)CC3)c([N+](=O)[O-])cc2F)CC1	21.4	38.3*	-9.7	-7.0	14.0	18.2
Cc1ccc2cccc(OCC(=O)Nc3cccc(S(=O)(=O)N4CCCC4)c3)c2n1	-19.0	-5.8	2.8	·	17.6	·
Clc1ccc(CN=C2Nc3ccccc3CS2)cc1	-102.2	-122.1	2.7	-24.7	-47.4	·
O=C(NCc1ccc(Cl)cc1)C1CCCCN1S(=O)(=O)c1ccccc1 (stereo unspecified)	-4.2	-13.3	2.1	13.2	22.1	·
O=C1c2ccccc2C(=O)c2c(Nc3ccc(CCO)cc3)ccc(O)c21	-0.7	-1.3	21.9	-5.2	10.7	·
N#Cc1cc(Br)ccc1N=C1CCCN1c1ccccc1	-0.7	2.4	-9.2	-1.1	-14.1	·
COC(=O)Nc1sccc1C(=O)Nc1sccc1C(=O)OC	1.7	39.0*	-1.9	-6.9	-28.9	-3.3
O=C(COc1ccccc1)Nc1cccc(-c2nn[nH]n2)c1	-5.5	2.8	·	-3.3	3.3	·
Cc1ccc(NS(=O)(=O)c2ccc(-c3cnc(C4CC4)o3)cc2)cc1	40.4	-59.6	19.4	0.6	31.4	·
CC1(C(=O)OCC(=O)Nc2nc(-c3ccc(F)c(F)c3)cs2)CC1(Cl)Cl (stereo unspecified)	-29.5	-3.6	·	-6.6	-0.2	·
O=C1/C(=C\c2ccccc2)CCc2c1[nH]c1ccccc21	11.9	-217.6	3.0	-5.0	-47.2	·
COc1ccccc1-c1sc2ccccc2c1C#Cc1ccc(N(C)C)cc1	0.3	-9.7	13.4	·	10.5	·
COC(=O)c1ccc(C(=S)NCC2(N(C)C)CCCCC2)cc1	-1.3	-5.3	0.5	-5.1	1.9	·
CCOC(=O)c1c(Nc2ccccc2)sc(/C=C2\C=Nc3ccccc32)c1O	-7.0	11.0	-8.5	-3.9	77.7	·
Cc1ccc(S(=O)(=O)NCc2ccc3c(c2)cc(C)n3C)cc1	0.6	8.4	3.8	-2.5	-0.7	·
O=C1/C(=C/Nc2ccc3c(c2)OCO3)CCc2ccccc21	-57.9	-468.8	28.7	3.7	-6.2	-250.8
Cc1ccc(C)c(S(=O)(=O)N2CCN(C(=O)Cn3c(C(F)(F)F)nc4ccccc43)CC2)c1	9.5	37.0*	-3.4	-2.0	5.5	6.9
COc1ccc(NC(=O)c2cc(-c3ccccn3)nc3ccccc23)cc1S(=O)(=O)N(C)C	18.2	39.2*	2.4	·	33.4	46.2*
CCOc1ccc2c(c1)C(=NNC(=O)c1ccccn1)c1cc(OCC)ccc1-2	·	·	·	·	-23.3	·
O=C(O)c1ccc(N/N=C/c2ccc(-c3ccccc3Cl)o2)cc1	-102.8	-250.3	-9.8	1.4	-1.3	-106.8
COc1ccc(/C=C2\SC(=S)N(CCC(=O)Nc3cccc(C(=O)O)c3)C2=O)cc1	-5.4	41.5*	·	0.6	7.6	38.9*
CCc1ccc(-c2nc(CSCC(=O)NC3CC3)c(C)o2)cc1	-8.3	96.9*	4.6	3.0	12.7	92.8*
Cc1ccc(S(=O)(=O)N2CCCCC2CCNC(=O)C(=O)NCc2ccncc2)cc1 (stereo unspecified)	-1.9	53.1*	21.5	-4.4	13.9	52.3*

Bioassay records as filed in PubChem BioAssay.
